Experimental data from PubChem BioAssay (NCI).
Compounds without any hit were thinned out: in the full panel of roughly 83,000, 20% have a hit.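 A percent growth of 40 corresponds to 60% growth inhibition; 0 means no net growth; -100 means all cells died. Active threshold: below 10.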 Calls of active or inactive are those of the source.

Assays:
Assay in all cases: NCI-60 one-dose screen, 48 h (100 = growth as untreated, 0 = no growth, -100 = all killed)
HCT-15 colon = conditions: 10 µM unless noted
HT29 colon = conditions: 10 µM unless noted
SNB-75 CNS = conditions: 10 µM unless noted
U251 CNS = conditions: 10 µM unless noted
PC-3 prostate = conditions: 10 µM unless noted
SK-MEL-5 melanoma = conditions: 10 µM unless noted
UACC-62 melanoma = conditions: 10 µM unless noted
SK-MEL-28 melanoma = conditions: 10 µM unless noted
LOX IMVI melanoma = conditions: 10 µM

| SMILES | growth (HCT-15 colon) | growth (HT29 colon) | growth (SNB-75 CNS) | growth (U251 CNS) | growth (PC-3 prostate) | growth (SK-MEL-5 melanoma) | growth (UACC-62 melanoma) | growth (SK-MEL-28 melanoma) | growth (LOX IMVI melanoma) |
| --- | --- | --- | --- | --- | --- | --- | --- | --- | --- |
| N#Cc1ccc(C(=O)Nn2c(N)cc3ccccc3c2=O)cc1 | 103% (inactive) | 103% (inactive) | 111% (inactive) | 98% (inactive) | 94.6% (inactive) | 99.4% (inactive) | 86.1% (inactive) | 104% (inactive) | – |
| Clc1ccc(-c2ccc(OCCCN3CCN(c4ccncc4)CC3)cc2)cc1 | -66% (active) | -30.6% (active) | 83.6% (inactive) | 35.7% (inactive) | 24.6% (inactive) | 13.7% (inactive) | 74% (inactive) | 90.1% (inactive) | -89.8% (active) |
| Cc1ccc(S(=O)(=O)c2nc(S(=O)(=O)c3ccc(C)cc3)c(N3CCN(C)CC3)s2)cc1 | 24.6% (inactive) | 56% (inactive) | 91.3% (inactive) | 52.9% (inactive) | 78.8% (inactive) | 63.2% (inactive) | 48% (inactive) | 68.8% (inactive) | – |
| COc1cc2c(c(OC)c1OC)C(=O)CC(c1cccc(NC(=O)[C@@H](N)CC(C)C)c1)O2 (some centres not stated) | 95.3% (inactive) | 108% (inactive) | 97.8% (inactive) | 95.3% (inactive) | 97.2% (inactive) | 96.7% (inactive) | 96.8% (inactive) | 115% (inactive) | – |
| CC(C)CSc1nc(NCCc2c[nH]c3ccccc23)c(C#N)c(-c2ccc(F)cc2)n1 | 19.6% (inactive) | 5.49% (active) | 61.1% (inactive) | 21.1% (inactive) | 26.2% (inactive) | 17.3% (inactive) | 60.6% (inactive) | 79.1% (inactive) | – |
| O=C(COc1ccc(NC(=O)Nc2ccc(Cl)c(Cl)c2)cc1)N=Nc1c(O)[nH]c2ccc([N+](=O)[O-])cc12 | 88.5% (inactive) | 81.6% (inactive) | 66.2% (inactive) | 19.4% (inactive) | 71.6% (inactive) | 90.7% (inactive) | 85.6% (inactive) | 57.6% (inactive) | – |
| C=CC[N+](C)(C)CCn1c2ccccc2c2nc3cc(C)c(C)cc3nc21 | 106% (inactive) | 105% (inactive) | 88.5% (inactive) | 72.9% (inactive) | 97.4% (inactive) | 63.7% (inactive) | 97.1% (inactive) | 79.6% (inactive) | – |
| CC(=O)OC[C@@]1(C)C2CC[C@]3(C)C(CC=C4C5CC(C)(C)CC[C@]5(C(=O)Nc5ccc(F)cc5)CC[C@]43C)[C@@]2(C)C[C@@H](OC(C)=O)[C@@H]1OC(C)=O (some centres not stated) | 33.8% (inactive) | 34.7% (inactive) | 54.4% (inactive) | 40.3% (inactive) | 34.5% (inactive) | 8.24% (active) | 30.3% (inactive) | 58.6% (inactive) | 11.1% (inactive) |
| CCC(C)(C)c1ccc(OCCCCCCN2CCN(c3ccncc3)CC2)cc1 | -55.5% (active) | -39.8% (active) | 69.6% (inactive) | -45.7% (active) | -4.93% (active) | -99.2% (active) | -48% (active) | -18.9% (active) | -96.8% (active) |
| Cc1ccc(C(SCCNCc2cc(N(C)C)ccn2)(c2ccccc2)c2ccccc2)cc1 | -68.8% (active) | -77.2% (active) | 8.64% (active) | -89.3% (active) | -43.4% (active) | -100% (active) | -64.4% (active) | -95.3% (active) | -100% (active) |
| COc1ccc2nc(Nc3cccc(NC(=O)c4ccc(CN5CCCN(C)CC5)c(C(F)(F)F)c4)c3)ccc2c1 | -64.7% (active) | -69.7% (active) | -35.3% (active) | 1.47% (active) | -57% (active) | -69.2% (active) | -61.1% (active) | -74.9% (active) | – |
| O=C(CSc1nc2ccccc2c(=O)[nH]1)NCCN1CCCCC1 | 97.5% (inactive) | 108% (inactive) | 79.1% (inactive) | 98.7% (inactive) | 91.2% (inactive) | 100% (inactive) | 90.7% (inactive) | 98.7% (inactive) | 98.3% (inactive) |
| CC(=O)Nc1ccc(-c2nc3cc(-c4ccc(O)cc4)ccc3n2C)cc1 | 36.8% (inactive) | 53.6% (inactive) | 44.1% (inactive) | 59.9% (inactive) | 74.6% (inactive) | 78.3% (inactive) | 51.4% (inactive) | 74.3% (inactive) | – |
| Cc1cccc(NC(=O)CN2CCN(c3ncnc4c3cnn4-c3ccccc3)CC2)c1 | 55.4% (inactive) | 76.1% (inactive) | 100% (inactive) | 89% (inactive) | 63.1% (inactive) | 78.5% (inactive) | 67.9% (inactive) | 90.1% (inactive) | 88.1% (inactive) |
| CCN(CC)c1ccc(/C=N/Nc2nc(-c3ccc(Br)cc3)cs2)c(O)c1 | 11.5% (inactive) | 56.3% (inactive) | 77.4% (inactive) | 81.7% (inactive) | 85.2% (inactive) | 77.2% (inactive) | 77.4% (inactive) | 86.2% (inactive) | -57.5% (active) |
| COc1ccc(-c2nc(SC(C)C)nc(NCCc3c[nH]c4ccccc34)c2C#N)cc1 | 15.3% (inactive) | 8.23% (active) | 65.6% (inactive) | 27.1% (inactive) | 11.7% (inactive) | 5.52% (active) | 73.6% (inactive) | 69.7% (inactive) | 21.2% (inactive) |
| CC(C)CSc1nc(NCCc2c[nH]c3ccccc23)c(C#N)c(-c2ccc(Cl)cc2)n1 | 29.8% (inactive) | 15.1% (inactive) | 77.3% (inactive) | 23.8% (inactive) | 23.1% (inactive) | 30% (inactive) | 74.1% (inactive) | 72.1% (inactive) | 22.5% (inactive) |
| COc1cc2oc(-c3cccc(NC(=O)[C@H](CC(N)=O)NC(=O)OC(C)(C)C)c3)cc(=O)c2c(OC)c1OC | 99.8% (inactive) | 97.8% (inactive) | 95.9% (inactive) | 90.1% (inactive) | 75.8% (inactive) | 87.6% (inactive) | 82% (inactive) | 94% (inactive) | 81.5% (inactive) |
| COc1ccc(-c2nc(SCC(C)C)nc(NCCc3c[nH]c4ccccc34)c2C#N)cc1 | 29.4% (inactive) | 35% (inactive) | 74.1% (inactive) | 40.7% (inactive) | 24% (inactive) | 37.2% (inactive) | 76.2% (inactive) | 71.5% (inactive) | 46.1% (inactive) |
| Cc1ccc(NC(=O)[C@]23CCC(C)(C)CC2C2=CCC4[C@@]5(C)C[C@@H](O)[C@H](O)[C@@](C)(CO)C5CC[C@@]4(C)[C@]2(C)CC3)cc1 (some centres not stated) | 11.7% (inactive) | -50% (active) | 74.4% (inactive) | 26.8% (inactive) | 5.82% (active) | -83.2% (active) | 34.3% (inactive) | 47.9% (inactive) | -6.45% (active) |
| CCCSc1nc(NCCc2c[nH]c3ccccc23)c(C#N)c(-c2ccc(F)cc2)n1 | 18.8% (inactive) | 15.6% (inactive) | 85.7% (inactive) | 28.2% (inactive) | 23.8% (inactive) | 13.1% (inactive) | 54.6% (inactive) | 63.3% (inactive) | 21.1% (inactive) |
| CC(C)c1ccc2c(N)c(C(=O)Nc3cccc(C(F)(F)F)c3)sc2n1 | -0.908% (active) | 29.2% (inactive) | 129% (inactive) | 71.1% (inactive) | 73.7% (inactive) | 72.3% (inactive) | 92.5% (inactive) | 80.2% (inactive) | – |
| CCOC(=O)C(N=Nc1ccc(S(=O)(=O)N=C(N)N)cc1)C(C)=O (configuration not stated) | 108% (inactive) | 107% (inactive) | 74.3% (inactive) | 98.6% (inactive) | 98.5% (inactive) | 102% (inactive) | 99.2% (inactive) | 109% (inactive) | – |
| CN(C)c1ccnc(CNCCSC2(c3ccc(C(F)(F)F)cc3)c3ccccc3CCc3ccccc32)c1 | -82.8% (active) | -65.9% (active) | -2.6% (active) | -94.9% (active) | -35.3% (active) | -99.6% (active) | -5.98% (active) | -81.7% (active) | -98.1% (active) |
| Nc1cccc(SCc2cc3ccccc3[nH]c2=O)c1 | 43.3% (inactive) | 65.7% (inactive) | 83.1% (inactive) | 64.1% (inactive) | 63% (inactive) | -4.45% (active) | 4.09% (active) | 61.6% (inactive) | 9.48% (active) |
| CC1(C)CC[C@]2(C(=O)Nc3ccccc3)CC[C@]3(C)C(=CCC4[C@@]5(C)C[C@@H](O)[C@H](O)[C@@](C)(CO)C5CC[C@]43C)C2C1 (some centres not stated) | 42.5% (inactive) | 22.1% (inactive) | 85.5% (inactive) | 51.1% (inactive) | 20.4% (inactive) | 20.2% (inactive) | 57.5% (inactive) | 70.6% (inactive) | 53.1% (inactive) |
| O=C(c1ccc(Cl)cc1)c1ccc(OCCCN2CCN(c3ccncc3)CC2)cc1 | -18.6% (active) | 11.2% (inactive) | 69.4% (inactive) | 28.6% (inactive) | 26.9% (inactive) | -47.7% (active) | -63.5% (active) | 14.8% (inactive) | 10.1% (inactive) |
| CC(C)Sc1nc(NCCc2c[nH]c3ccccc23)c(C#N)c(-c2ccccc2)n1 | -19.9% (active) | -30.6% (active) | 60.6% (inactive) | 15.5% (inactive) | 12.6% (inactive) | -6.58% (active) | 79.4% (inactive) | 81.5% (inactive) | -68.7% (active) |
